This passage reports z-score and composite z-score results from PubChem BioAssay.

Activity calls are given as the source filed them.

Assay [1] in a line: optical density shifts of acrAB sulA E. coli – strain DRC41, OD650, 48 h, E. coli filamentation inducer project, primary screen (AID 1152).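 Also: E. coli MC1000 strain DRC41 lacking acrAB efflux pump and sulA.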 Particulars: higher = more signal, called active from +8 up or from −8 down.
Assay [2] can be described thus: probe aLefty1 binding on compound microarray – biochemical, small-molecule microarray, 635/667 nm fluorescence, primary screen (AID 1153).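 Also: score merges spot fluorescence with signal-to-noise ratio from the scanned slide images.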 Particulars: higher = more signal.
Assay [3] can be described thus: plasmodial surface anion channel blockers, osmotic lysis – cell-based, P. falciparum Indochina, OD700, 1 h, primary screen (AID 1154). Particulars: P. falciparum Indochina infected RBC osmotic lysis, higher = more signal, called active from +8 up or from −8 down.
Assay [4] in a line: plasmodial surface anion channel blockers, osmotic lysis – cell-based, P. falciparum Indochina, OD700, 2 h, primary screen (AID 1155).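 Also: lysis reports solute entry through the parasite surface anion channel PSAC.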 Particulars: P. falciparum Indochina infected erythrocytes, higher = more signal, called active from +8 up or from −8 down.
Assay [5] in a line: changes in parasitized red cell lysis, either direction – P. falciparum Indochina, OD700, 3 h, PSAC antagonist project, primary screen (AID 1156). Particulars: P. falciparum-infected erythrocytes, osmotic lysis, higher = more signal, called active from +8 up or from −8 down.
A short description of assay [6]: plasmodial surface anion channel blockers, osmotic lysis – cell-based, P. falciparum Indochina, OD700, 18 h, primary screen (AID 1157). Particulars: P. falciparum Indochina infected erythrocytes, osmotic lysis OD700, 18 h; higher = more signal, called active from +8 up or from −8 down.
A short description of assay [7]: S6 kinase pathway phospho-S6 level changes – cell-based, A549, cytoblot, luminescence, serum-stimulated, primary screen (AID 1158).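 Also: serum-stimulated A549 lung adenocarcinoma cells; signal is phosphorylated S6 detected by cytoblot immunostaining with HRP secondary.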 Particulars: 5 h, higher = more signal.
Assay [8] concerns the target NADPH oxidase 2 (Homo sapiens) (UniProt P04839). The experiment in a line: compounds shifting NOX2 Amplex Red fluorescence – cell-based, HEK293-NOX2, PMA-stimulated, NOX inhibitor project, primary screen (AID 1159). Also: test concentration not given here. Particulars: 45 min, higher = more signal, called active from +8 up or from −8 down.
Assay [9] deals with NADPH oxidase 4 (Homo sapiens) (UniProt Q9NPH5). The experiment in a line: compounds shifting NOX4 Amplex Red fluorescence – cell-based, HEK293-NOX4, tetracycline-induced, NOX inhibitor project, primary screen (AID 1160). Particulars: HEK293-NOX4, Amplex Red H2O2 fluorescence, 45 min; higher = more signal, called active from +8 up or from −8 down.
Chain of NADPH oxidase 4 (Homo sapiens) (Q9NPH5 whole entry, looked up): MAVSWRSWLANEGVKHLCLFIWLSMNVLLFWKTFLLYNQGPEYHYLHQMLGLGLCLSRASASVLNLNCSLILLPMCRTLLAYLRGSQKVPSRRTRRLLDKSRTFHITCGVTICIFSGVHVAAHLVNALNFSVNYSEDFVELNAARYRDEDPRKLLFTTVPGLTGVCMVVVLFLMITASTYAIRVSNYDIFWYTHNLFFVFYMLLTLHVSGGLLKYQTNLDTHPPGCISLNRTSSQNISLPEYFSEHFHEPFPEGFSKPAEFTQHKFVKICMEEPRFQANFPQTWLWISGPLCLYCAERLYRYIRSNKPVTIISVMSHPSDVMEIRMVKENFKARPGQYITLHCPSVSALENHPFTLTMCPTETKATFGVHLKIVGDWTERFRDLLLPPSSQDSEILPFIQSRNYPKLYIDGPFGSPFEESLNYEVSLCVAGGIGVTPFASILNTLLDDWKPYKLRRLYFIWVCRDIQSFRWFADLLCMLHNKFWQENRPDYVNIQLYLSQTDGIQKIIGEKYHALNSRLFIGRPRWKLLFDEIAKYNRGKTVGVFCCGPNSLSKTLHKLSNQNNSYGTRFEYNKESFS
The target in assay [10] is NADPH oxidase 5 (Homo sapiens) (UniProt Q96PH1). The experiment in a line: compounds shifting NOX5 Amplex Red fluorescence – cell-based, HEK293-NOX5, NOX inhibitor project, primary screen (AID 1161). Particulars: HEK293-NOX5, ionomycin, 45 min, higher = more signal.
Chain of NADPH oxidase 5 (Homo sapiens) (Q96PH1 whole entry, looked up): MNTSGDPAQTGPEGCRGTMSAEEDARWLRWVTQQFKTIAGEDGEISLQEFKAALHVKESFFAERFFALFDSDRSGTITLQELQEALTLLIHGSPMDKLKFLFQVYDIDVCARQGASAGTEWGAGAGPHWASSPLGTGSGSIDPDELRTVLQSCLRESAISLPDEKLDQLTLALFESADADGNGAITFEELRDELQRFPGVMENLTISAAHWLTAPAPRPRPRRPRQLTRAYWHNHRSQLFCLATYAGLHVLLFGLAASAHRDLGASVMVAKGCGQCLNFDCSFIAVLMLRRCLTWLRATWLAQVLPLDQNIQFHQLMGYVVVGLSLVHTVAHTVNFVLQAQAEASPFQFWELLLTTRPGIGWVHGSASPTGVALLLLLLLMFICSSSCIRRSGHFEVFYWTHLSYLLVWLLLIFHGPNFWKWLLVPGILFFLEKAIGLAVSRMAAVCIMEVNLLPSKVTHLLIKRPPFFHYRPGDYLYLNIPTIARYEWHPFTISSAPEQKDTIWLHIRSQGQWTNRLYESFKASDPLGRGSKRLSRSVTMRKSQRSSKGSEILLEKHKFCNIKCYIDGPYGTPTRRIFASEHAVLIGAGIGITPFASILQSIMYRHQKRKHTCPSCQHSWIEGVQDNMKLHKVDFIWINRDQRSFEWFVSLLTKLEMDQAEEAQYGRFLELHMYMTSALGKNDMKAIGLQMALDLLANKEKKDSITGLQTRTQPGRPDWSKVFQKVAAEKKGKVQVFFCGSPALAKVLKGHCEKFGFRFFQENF
The nature of assay [11]: compound effects on lung adenocarcinoma cell viability – A549, calcein-AM fluorescence, 48 h, basal, profiling panel (AID 1162). Also: test concentration not given here. Particulars: higher = more signal.
A short description of assay [12]: compound effects on differentiated 3T3-L1 adipocyte viability – cell-based, 3T3-L1 adipocytes, calcein-AM fluorescence, 48 h, basal, profiling panel (AID 1163). Also: test concentration not given here. Particulars: 3T3-L1 adipocytes viability, higher = more signal.
Assay [13] can be described thus: compound effects on hepatocellular carcinoma cell viability – HepG2, calcein-AM fluorescence, 48 h, basal, profiling panel (AID 1164). Also: test concentration not given here. Particulars: higher = more signal.
The nature of assay [14]: compound effects on multiple myeloma cell viability – MM1S, calcein-AM fluorescence, 48 h, basal, profiling panel (AID 1165).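 Also: viability of MM1S multiple myeloma cells under basal unstimulated conditions; test concentration not given here.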 Particulars: higher = more signal.
Assay [15] is described as follows: calcein-AM signal in unstimulated myeloma cells – cell-based, calcein-AM fluorescence, 48 h, PK04 Diversity Set, profiling panel (AID 1166).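 Also: cells grown under basal conditions without added stimulus; test concentration not given here.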 Particulars: RPMI8226 myeloma viability, higher = more signal.
Assay [16] in a line: JC-1 mitochondrial signal, unstimulated HepG2 cells – cell-based, JC-1 fluorescence, 24 h, 100 nL compound, profiling panel (AID 1167). Also: test concentration not given here. Particulars: HepG2 mitochondrial potential, higher = more signal.
A short description of assay [17]: JC-1 mitochondrial signal, unstimulated adipocytes – cell-based, JC-1 fluorescence, 3T3-L1 adipocytes, 24 h, 100 nL compound, profiling panel (AID 1168). Also: test concentration not given here. Particulars: JC-1 mitochondrial fluorescence, higher = more signal, called active from +8 up or from −8 down.
The nature of assay [18]: JC-1 mitochondrial signal, unstimulated myeloma cells – cell-based, JC-1 fluorescence, RPMI8226, 24 h, 100 nL compound, profiling panel (AID 1169). Also: test concentration not given here. Particulars: JC-1 mitochondrial potential fluorescence, higher = more signal.
Assay [19] in a line: JC-1 mitochondrial signal, unstimulated MM1S myeloma – cell-based, JC-1 fluorescence, 24 h, 100 nL compound, profiling panel (AID 1170). Also: test concentration not given here. Particulars: MM1S mitochondrial potential, higher = more signal.
The nature of assay [20]: resazurin metabolic signal in A549 cells – cell-based, resazurin fluorescence, 24 h, PK04 Diversity Set, profiling panel (AID 1171). Also: test concentration not given here. Particulars: A549 viability, higher = more signal, called active from +8 up or from −8 down. For orientation: Resazurin is reduced to fluorescent resorufin, in cell work by metabolically active cells.

Chain of NADPH oxidase 2 (Homo sapiens) (P04839 whole entry, looked up): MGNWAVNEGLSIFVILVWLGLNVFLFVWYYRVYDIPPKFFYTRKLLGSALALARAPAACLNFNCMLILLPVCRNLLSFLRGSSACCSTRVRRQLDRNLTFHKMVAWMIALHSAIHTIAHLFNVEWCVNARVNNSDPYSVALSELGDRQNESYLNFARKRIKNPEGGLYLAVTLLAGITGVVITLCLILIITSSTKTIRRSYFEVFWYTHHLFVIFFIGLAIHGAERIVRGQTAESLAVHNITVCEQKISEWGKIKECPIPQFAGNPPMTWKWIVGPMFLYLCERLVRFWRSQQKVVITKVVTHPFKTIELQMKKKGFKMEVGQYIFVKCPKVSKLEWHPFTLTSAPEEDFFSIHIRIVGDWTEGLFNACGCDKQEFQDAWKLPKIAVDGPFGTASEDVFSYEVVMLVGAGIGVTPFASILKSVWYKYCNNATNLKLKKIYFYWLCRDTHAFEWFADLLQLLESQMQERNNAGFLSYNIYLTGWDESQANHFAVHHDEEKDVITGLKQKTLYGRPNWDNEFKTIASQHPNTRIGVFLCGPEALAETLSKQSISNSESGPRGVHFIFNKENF

Regarding `CCC[C@@H]1C[C@@]1(CCC)[C@@H](NC(=O)c1ccccc1)c1cccc(Cl)c1`, the z-score in assay [1] is -1 (inactive); in assay [3], 0.534 (inactive); in assay [4], 0.364 (inactive); in [5] it was 0.277 (inactive); in assay [6], 0.839 (inactive); in assay [7], -0.841. Also, the z-score was 0.46 (inactive) in assay [8]; -0.107 (inactive) in assay [9]; 0.328 in assay [10]; -0.927 in assay [11]; -0.546 in [12]; -0.0147 in assay [13]. The z-score in assay [14] is -1.78; in assay [15] it was -0.385; in assay [16], 0.909; in assay [17], 0.349 (inactive); in assay [18], 0.466; in assay [19] it was -0.0307. Moreover, in assay [20], the z-score was 0.908 (inactive). The molecule also yielded a composite z-score in assay [2] of 2.15.

On to `COc1ccc(C(=O)Nc2ccc(CN3C(=O)[C@]4(O[C@H](CCO)[C@@H]([Si](C)(C)c5ccc(OC)cc5)[C@@H]4C)c4ccccc43)cc2)cc1`, for which the z-score in assay [1] was -1.37 (inactive); in assay [3], 5.29 (inactive); in assay [4], 2.11 (inactive); in assay [5] it was -0.205 (inactive); in assay [6] it was 2.12 (inactive); in assay [7], -1.38. For the same molecule, the z-score is -6.37 (inactive) in assay [8]; -2.55 (inactive) in assay [9]; -1.54 in [10]; -3.8 in assay [11]; -0.0656 in assay [12]; -4.64 in [13]. Also, the z-score in [14] was -2.62; in assay [15] it was -4.35; in [16] it was -2.72; in [17] it was 1.36 (inactive); in assay [18], -1.06; in [19], -2.28. Besides, in [20], the z-score was -3.79 (inactive). In assay [2], this molecule displayed a composite z-score of 0.199.

`O=C1C[C@@](C(=O)NCCN2CCOCC2)(c2ccc([N+](=O)[O-])cc2)[C@@H](c2ccc(CO)cc2I)N1CC12CC3CC(CC(C3)C1)C2`: the z-score in assay [1] was -0.942 (inactive); in [3] it was 18.9 (active); in assay [4], 10.2 (active); in assay [5], 0.797 (inactive); in assay [6], 1.28 (inactive); in assay [7] it was 0.238. Besides, the z-score in [8] is -8.18 (active); in assay [9], -1.75 (inactive); in assay [10] it was 1.58; in assay [11], -4.03; in assay [12], 0.546; in assay [13], -5.11. The z-score in assay [14] was -3.86; in [15], -4.39; in assay [16], -2.72; in [17], 0.981 (inactive); in assay [18], -0.93; in assay [19], -2.17. Further, the z-score in [20] is -4.83 (inactive). Also, in [2], the composite z-score was 0.344.

For `C=CCNC(=O)[C@@H]1[C@H]2C(=O)O[C@H](c3ccccc3)[C@H](c3ccccc3)N2[C@H](c2ccc(O)cc2)[C@@]12C(=O)N(C(=O)OCCOC)c1ccc(C#CCNC(N)=O)cc12`, the z-score is 0.411 (inactive) in assay [1]; 0.691 (inactive) in assay [3]; -0.836 (inactive) in assay [4]; 0.537 (inactive) in [5]; -1.18 (inactive) in assay [6]; 1.32 in assay [7]. The z-score in assay [8] is 1.08 (inactive); in assay [9], 0.438 (inactive); in [10] it was 0.421; in assay [11], 0.978; in assay [12] it was 0.921; in assay [13], 0.866. Besides, the z-score in assay [14] was 0.768; in assay [15], 1.09; in assay [16] it was -0.194; in [17], -0.323 (inactive); in assay [18], 0.383; in assay [19], 0.751. In addition, the z-score in assay [20] was -0.645 (inactive). This molecule also registered a composite z-score in assay [2] of 0.0012.

`CC(C)OC(=O)C=C1C[C@@H](c2ccccn2)O[C@@H](c2ccccn2)O1`: the z-score in assay [1] is -0.167 (inactive); in assay [3] it was 5.54 (inactive); in assay [4], 1.2 (inactive); in assay [5], -0.277 (inactive); in [6] it was 0.562 (inactive); in [7], -0.0693. The z-score in assay [8] is -0.223 (inactive); in assay [9], -0.461 (inactive); in assay [10] it was -0.405; in [11], -0.564; in assay [12], -0.631; in [13], -0.217. Moreover, the z-score is 0.667 in assay [14]; -1.14 in assay [15]; -0.894 in assay [16]; -0.341 (inactive) in [17]; 0.65 in assay [18]; -0.816 in assay [19]. Further, the z-score in [20] was 0.118 (inactive). In assay [2], this molecule registered a composite z-score of -0.0559.

For `COc1cc(Br)cc(C(O)C2C=CC3C(=O)N(C)C(=O)C3N2N2CCCCC2)c1OC` (stereo not given), the z-score in assay [1] is -1.8 (inactive); in assay [3] it was 0.712 (inactive); in assay [4], 1.27 (inactive); in assay [5], 0.126 (inactive); in assay [6] it was 1.17 (inactive); in assay [7], -1.45. Moreover, the z-score was 0.524 (inactive) in assay [8]; -3.5 (inactive) in [9]; -0.637 in [10]; -1.12 in assay [11]; -0.456 in [12]; -0.315 in assay [13]. Besides, the z-score in assay [14] is -1.68; in assay [15], -0.18; in [16] it was -1.05; in assay [17] it was -0.535 (inactive); in assay [18], 0.672; in assay [19], -0.129. The z-score in assay [20] is -0.318 (inactive). In assay [2], this molecule returned a composite z-score of 0.152.

`CCC(CC)C(O)C1C=CC2C(=O)NC(=O)C2N1Nc1ccccn1` (stereo not given): the z-score is -0.613 (inactive) in assay [1]; 0.146 (inactive) in assay [3]; 0.519 (inactive) in [4]; -0.02 (inactive) in assay [5]; 0.973 (inactive) in [6]; -0.534 in [7]. The z-score in assay [8] is -1.58 (inactive); in assay [9], -2.05 (inactive); in [10], -1.52; in assay [11], -0.651; in assay [12], -0.883; in assay [13], 0.0063. Besides, the z-score in assay [14] was 0.152; in [15], 0.0749; in assay [16], -0.29; in [17], -0.414 (inactive); in [18], -0.07; in [19], -0.138. Besides, the z-score in assay [20] is -0.801 (inactive). In addition, in assay [2], the composite z-score came out at 0.158.

In the case of `COC(=O)[C@@]1(Cc2ccccc2)[C@H]2c3cc(C(=O)N4CCCC4)n(Cc4ccc(S(C)(=O)=O)cc4)c3C[C@H]2CN1C(=O)c1ccccc1`, the z-score is -0.94 (inactive) in assay [1]; 1.98 (inactive) in assay [3]; 0.238 (inactive) in assay [4]; 0.716 (inactive) in assay [5]; 0.742 (inactive) in assay [6]; -0.121 in assay [7]. Besides, the z-score in assay [8] is 0.613 (inactive); in assay [9] it was -1.16 (inactive); in assay [10], -1.9; in assay [11], -0.235; in assay [12], 0.949; in [13], -0.838. For the same molecule, the z-score was -1.09 in assay [14]; -1.68 in assay [15]; 2.43 in assay [16]; -1.62 (inactive) in assay [17]; 0.148 in assay [18]; -0.659 in assay [19]. Also, in assay [20], the z-score was 0.142 (inactive). In assay [2], this molecule gave a composite z-score of 0.198.

`C=C(C(=O)CC[C@@H](OC(=O)c1cccnc1)c1ccccc1OCCO)C(C)C`: the z-score in assay [1] is 0.151 (inactive); in assay [3], 15.1 (active); in [4], 2.08 (inactive); in assay [5], 0.759 (inactive); in assay [6] it was 0.601 (inactive); in assay [7], 0.149. For the same molecule, the z-score in [8] was -0.551 (inactive); in [9], -0.118 (inactive); in assay [10], -1.34; in [11], -0.125; in assay [12] it was 0.909; in [13], -0.599. For the same molecule, the z-score in [14] was -1.81; in assay [15] it was -1.08; in [16] it was -1.17; in assay [17], 0.208 (inactive); in assay [18] it was -0.356; in assay [19] it was -1.07. In addition, the z-score in assay [20] was -0.414 (inactive). This molecule yielded a composite z-score in assay [2] of 0.106.
